# According to PubChem BioAssay (Tox21):
# Unmarked numbers belong to inactive results. Inconclusive results are not listed. Entries that show only a call come without a potency. Activity calls are given as the source filed them. Unless noted, the call rests on the fitted dose curve.
# Key:
# [1] = Nuclear factor erythroid 2-related factor 2/antioxidant responsive element (Nrf2/ARE) small molecule agonists: qHTS cell viability counter screen in human keratinocytes (AID 1919968; active means well fitted curve in the direction sought with a large enough effect in the repeat runs; an effect the other way counts as inactive or inconclusive; further: nearly all actives have a fitted effect of over 55% in size; further: potency means the concentration at half of the fitted maximal effect)
# Procedure, shortened: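 Cells of the KeratinoSens line were plated at 1,500 per well and left for 5 h before compound transfer from DMSO stocks. After a 23 h incubation (37 C, 5% CO2), CellTiter-Fluor was added. Signal was taken as fluorescence intensity 1 h later.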
# [2] = biological target: Gonadotropin-releasing hormone receptor (Homo sapiens) (UniProt P30968); assay: Human gonadotropin-releasing hormone receptor (GnRHR) small molecule agonists, calcium flux assay in GnRHR-HEK293 cells (AID 1920063); further: nearly all actives have a fitted effect of over 35% in size
# Procedure, shortened: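 Compounds dissolved in DMSO are pin-transferred onto dye-loaded GnRHR-HEK293 cells, which were seeded 18 h before at 37 C/5% CO2. Calcium signal is read as fluorescence intensity at 1 s intervals for 3 min.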
# [3] = biological target: KiSS-1 receptor (Homo sapiens) (UniProt Q969F8); assay: Human kisspeptin (KISS1R) small molecule agonists, calcium flux assay in KISS1R-HEK293 cells (AID 1920064; active means well fitted curve in the direction sought with a large enough effect in the repeat runs; an effect the other way counts as inactive or inconclusive)
# Procedure, shortened: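 Cell line: HEK293, stable human KISS1R. Dye loading 1 h at 37 C after 18 h culture. Read: kinetic fluorescence, 480/540 nm, 3 min at 1 s intervals.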
# [4] = G protein-coupled receptor (GPCR) small molecule agonists, calcium flux assay: HEK293 wild type cell line counter screen (AID 1920065)
# Procedure, shortened: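 Tox21 10K compounds, 15 concentrations each in triplicate, pin-transferred in DMSO onto dye-loaded cells; kinetic read at 480/540 nm for 3 min, 1 s intervals.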
# [5] = p53 small molecule agonists, cell-based qHTS assay with rat liver microsomes (AID 1963578)
# Procedure, shortened: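 Agonist mode in p53RE-bla reporter cells, with compounds co-incubated 16 h at 37 C alongside 0.5 mg/mL rat liver microsomes and 0.5 mg/mL NADPH (final), followed by a 2 h LiveBLAzer detection step.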
# [6] = p53 small molecule agonists, cell-based qHTS assay with human liver microsomes: qHTS cell viability counter screen (AID 1963579); further: nearly all actives have a fitted effect of over 45% in size
# Procedure, shortened: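 Metabolically activated exposure: compounds, human liver microsomes and NADPH (0.5 mg/mL final apiece) were added to p53RE-bla cells seeded 5 h earlier, left 16 h at 37 C, and then assessed for viability by CellTiter-Glo luminescence.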
# [7] = p53 small molecule agonists, cell-based qHTS assay with rat liver microsomes: qHTS cell viability counter screen (AID 1963580); further: nearly all actives have a fitted effect of over 45% in size
# Procedure, shortened: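 Cytotoxicity counter screen: intracellular ATP read by CellTiter-Glo luminescence in the p53 reporter wells. HCT-116 p53RE-bla cells were treated for 16 h at 37 C alongside rat liver microsomes and NADPH, each 0.5 mg/mL final.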
# [8] = p53 small molecule agonists, cell-based qHTS assay: qHTS cell viability counter screen (AID 1963581); further: nearly all actives have a fitted effect of over 45% in size
# Procedure, shortened: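 ATP content measured by luminescence in HCT-116 p53RE-bla cells treated 16 h at 37 C, same wells as the reporter screen.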
# [9] = biological target: 5-hydroxytryptamine receptor 2A (Homo sapiens) (UniProt P28223); assay: 5-hydroxytryptamine receptor 2A (HTR2A) small molecule antagonists, cell-based qHTS assay (AID 1963586); further: nearly all actives have a fitted effect of over 45% in size
# Procedure, shortened: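 CHO cells stably expressing human HTR2A were plated for 18 h at 37 C, then loaded with calcium dye for 1 h. Compounds were preincubated 5 min at room temperature before DOI (4 nM solution) was added. Kinetic fluorescence was read for 3 min.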
# [10] = biological target: 5-hydroxytryptamine receptor 2A (Homo sapiens) (UniProt P28223); assay: 5-hydroxytryptamine receptor 2A (HTR2A) small molecule agonists, cell-based qHTS assay (AID 1963587); further: nearly all actives have a fitted effect of over 30% in size
# Procedure, shortened: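 Kinetic calcium-flux fluorescence (2 min, 1 sec intervals) after compound addition in agonist mode. HTR2A-CHO cells were cultured 18 h, then dye-loaded 1 h at 37 C.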
# [11] = biological target: Muscarinic acetylcholine receptor M1 (Homo sapiens) (UniProt P11229); assay: Cholinergic receptor muscarinic 1 (CHRM1) small molecule antagonists, cell-based qHTS assay (AID 1963588); further: nearly all actives have a fitted effect of over 40% in size
# Procedure, shortened: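 Compounds were tested at 15 concentrations in three independent runs. Dye-loaded CHRM1-CHO cells were exposed 5 min at room temperature before stimulation by acetylcholine added at 50nM. Intracellular calcium was read kinetically on FDSS for 3 min.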
# [12] = biological target: Muscarinic acetylcholine receptor M1 (Homo sapiens) (UniProt P11229); assay: Cholinergic receptor muscarinic 1 (CHRM1) small molecule agonists, cell-based qHTS assay (AID 1963589); further: nearly all actives have a fitted effect of over 35% in size
# Procedure, shortened: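 Homogeneous fluorescence calcium flux, agonist mode. Human M1-expressing CHO cells; compound dosed at 15 concentrations, three independent runs; signal sampled every 1 sec.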
# [13] = cAMP Responsive Elements (CRE) small molecule agonists, cell-based qHTS assay (AID 1963590)
# Procedure, shortened: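 HEK 293T cells stably bearing CRE-bla were plated at 2,000 cells per well and rested 18 h. Compounds, positive controls or DMSO were added for 3 h at 37 C. LiveBLAzer B/G substrate was then loaded for 2 h at room temperature.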
# [14] = cAMP Responsive Elements (CRE) small molecule antagonists, cell-based qHTS assay (AID 1963591; active means well fitted inhibition curve with a large enough effect in the signal ratio in the repeat runs, not every such curve was filed as active; the % refers to the signal ratio; further: potency means the concentration at half of the fitted maximal effect)
# Procedure, shortened: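 First, CRE-bla HEK293T cells settled 18 h at 37 C. Next, compound and 0.25 uM final NKH477 were applied for 3 h. Last, LiveBLAzer B/G substrate was loaded for 2 h at room temperature.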
# [15] = biological target: Beta-2 adrenergic receptor (Homo sapiens) (UniProt P07550); assay: Adrenergic beta2 receptor (ADRB2) small molecule antagonists, cell-based qHTS assay (AID 1963592); further: nearly all actives have a fitted effect of over 50% in size; further: potency means the concentration at half of the fitted maximal effect; on activity change, negative = inhibition: series mostly up to about 92 µM
# Procedure, shortened: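 Assay format: CHO-ADRB2 cells, 18-20hr seeding at 37C/5% CO2, then compound plus 1nM isoproterenol agonist mix for 0.5hr RT. Homogeneous time-resolved fluorescence cAMP detection after 1hr, expressed as 665/615 nm ratio.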
# [16] = biological target: Beta-2 adrenergic receptor (Homo sapiens) (UniProt P07550); assay: Adrenergic beta2 receptor (ADRB2) small molecule agonists, cell-based qHTS assay (AID 1963593);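 further: CHO cells stably overexpressing human ADRB2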
# Procedure, shortened: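 CHO cells stably over-expressing ADRB2 were plated overnight at 37C, then dosed with compounds plus a stimulation mix containing 100uM IBMX and 25uM Ro-20-1724 for 0.5hr at room temperature. cAMP was measured by HTRF competition, 1hr.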
# [17] = biological target: D(2) dopamine receptor (Homo sapiens) (UniProt P14416); assay: Dopamine D2 receptor (DRD2) small molecule agonists, cell-based qHTS assay (AID 1963594); further: nearly all actives have a fitted effect of over 35% in size; further: potency means the concentration at half of the fitted maximal effect
# Procedure, shortened: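 cAMP accumulation in DRD2-HEK293 cells measured by HTRF after 1 h detection; compounds added 10 min before NKH477 (200nM […]) forskolin-analogue stimulation, 30 min at room temperature, with Ro20-1724 present at 0.1 mM final.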
# [18] = biological target: D(2) dopamine receptor (Homo sapiens) (UniProt P14416); assay: Dopamine D2 receptor (DRD2) small molecule antagonists, cell-based qHTS assay (AID 1963595; active means well fitted inhibition curve with a large enough effect in the signal ratio in the repeat runs, with a control signal flat; the % refers to the signal ratio)
# Procedure, shortened: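 HEK293 cells stably expressing DRD2, preincubated with 0.1 mM Ro20-1724 and compounds 10 min, were stimulated with 200 nM NKH477 plus 12 nM quinpirole for 30 min at room temperature; cAMP measured by HTRF (665/620 nm).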
# [19] = p53 small molecule agonists, cell-based qHTS assay (AID 1963582; active means well fitted activation curve with a large enough effect in the signal ratio in the repeat runs, not every such curve was filed as active; the % refers to the signal ratio; further: potency means the concentration at half of the fitted maximal effect)
# Procedure, shortened: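 16 h compound exposure (37 C) of p53 response element–bla cells, preceded by 5 h recovery at 37 C/5% CO2; read-out via LiveBLAzer B/G FRET substrate, 2 h RT, fluorescence intensity.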
# Beta-2 adrenergic receptor (Homo sapiens), sequence (P07550 whole entry, looked up): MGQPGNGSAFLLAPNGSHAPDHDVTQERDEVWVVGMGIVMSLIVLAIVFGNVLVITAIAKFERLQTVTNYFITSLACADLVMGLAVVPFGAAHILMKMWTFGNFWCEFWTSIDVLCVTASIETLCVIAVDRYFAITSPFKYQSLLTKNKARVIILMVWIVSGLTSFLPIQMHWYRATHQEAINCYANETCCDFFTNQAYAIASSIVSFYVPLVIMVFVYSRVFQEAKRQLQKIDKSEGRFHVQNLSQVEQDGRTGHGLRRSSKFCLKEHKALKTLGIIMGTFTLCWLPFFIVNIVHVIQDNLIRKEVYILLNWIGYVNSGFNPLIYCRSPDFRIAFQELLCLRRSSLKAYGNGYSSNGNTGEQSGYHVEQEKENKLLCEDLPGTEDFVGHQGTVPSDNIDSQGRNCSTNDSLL
# Muscarinic acetylcholine receptor M1 (Homo sapiens), sequence (P11229 whole entry, looked up): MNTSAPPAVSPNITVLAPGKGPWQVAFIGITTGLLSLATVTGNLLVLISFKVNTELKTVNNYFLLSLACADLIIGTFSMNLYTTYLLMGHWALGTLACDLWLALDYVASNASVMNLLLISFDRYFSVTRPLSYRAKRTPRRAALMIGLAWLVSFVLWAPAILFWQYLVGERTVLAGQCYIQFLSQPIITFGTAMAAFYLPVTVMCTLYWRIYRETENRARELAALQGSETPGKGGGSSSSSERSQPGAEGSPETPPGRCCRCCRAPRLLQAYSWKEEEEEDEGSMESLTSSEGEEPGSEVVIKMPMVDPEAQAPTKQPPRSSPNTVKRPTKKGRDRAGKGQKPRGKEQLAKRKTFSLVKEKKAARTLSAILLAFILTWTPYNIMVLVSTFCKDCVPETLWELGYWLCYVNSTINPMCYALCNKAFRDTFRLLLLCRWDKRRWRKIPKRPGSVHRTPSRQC
# KiSS-1 receptor (Homo sapiens), sequence (Q969F8 whole entry, looked up): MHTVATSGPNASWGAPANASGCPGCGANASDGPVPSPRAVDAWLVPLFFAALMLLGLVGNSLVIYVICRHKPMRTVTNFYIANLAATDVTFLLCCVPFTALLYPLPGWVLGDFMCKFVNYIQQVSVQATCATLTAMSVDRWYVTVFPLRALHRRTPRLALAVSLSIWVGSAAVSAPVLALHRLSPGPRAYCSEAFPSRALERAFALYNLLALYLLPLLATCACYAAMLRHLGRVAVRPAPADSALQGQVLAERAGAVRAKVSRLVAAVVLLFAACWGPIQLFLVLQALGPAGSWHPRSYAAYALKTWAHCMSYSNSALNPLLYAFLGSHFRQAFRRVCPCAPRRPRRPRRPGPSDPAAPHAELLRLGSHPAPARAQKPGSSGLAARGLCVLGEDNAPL
# 5-hydroxytryptamine receptor 2A (Homo sapiens), sequence (P28223 whole entry, looked up): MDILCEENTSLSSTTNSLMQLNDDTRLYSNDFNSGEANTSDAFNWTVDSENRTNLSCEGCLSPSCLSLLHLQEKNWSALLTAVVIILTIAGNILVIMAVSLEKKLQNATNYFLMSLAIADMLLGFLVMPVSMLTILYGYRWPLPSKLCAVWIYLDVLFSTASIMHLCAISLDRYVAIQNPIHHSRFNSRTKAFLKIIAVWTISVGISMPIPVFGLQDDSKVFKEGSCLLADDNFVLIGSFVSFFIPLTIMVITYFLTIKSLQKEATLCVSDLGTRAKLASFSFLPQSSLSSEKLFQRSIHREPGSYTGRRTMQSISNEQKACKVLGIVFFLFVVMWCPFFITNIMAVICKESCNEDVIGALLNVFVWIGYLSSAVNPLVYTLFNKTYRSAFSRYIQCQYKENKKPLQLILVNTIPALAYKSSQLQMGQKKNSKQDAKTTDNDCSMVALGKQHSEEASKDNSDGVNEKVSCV
# Gonadotropin-releasing hormone receptor (Homo sapiens), sequence (P30968 whole entry, looked up): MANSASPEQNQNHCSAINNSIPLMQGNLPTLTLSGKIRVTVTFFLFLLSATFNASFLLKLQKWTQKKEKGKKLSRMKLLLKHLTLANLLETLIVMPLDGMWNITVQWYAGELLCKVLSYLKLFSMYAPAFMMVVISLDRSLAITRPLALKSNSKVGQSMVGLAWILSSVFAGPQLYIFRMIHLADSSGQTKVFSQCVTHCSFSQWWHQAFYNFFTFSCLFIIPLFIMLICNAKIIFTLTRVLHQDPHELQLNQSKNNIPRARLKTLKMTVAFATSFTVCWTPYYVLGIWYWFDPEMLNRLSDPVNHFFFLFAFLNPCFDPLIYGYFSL
# D(2) dopamine receptor (Homo sapiens), sequence (P14416 whole entry, looked up): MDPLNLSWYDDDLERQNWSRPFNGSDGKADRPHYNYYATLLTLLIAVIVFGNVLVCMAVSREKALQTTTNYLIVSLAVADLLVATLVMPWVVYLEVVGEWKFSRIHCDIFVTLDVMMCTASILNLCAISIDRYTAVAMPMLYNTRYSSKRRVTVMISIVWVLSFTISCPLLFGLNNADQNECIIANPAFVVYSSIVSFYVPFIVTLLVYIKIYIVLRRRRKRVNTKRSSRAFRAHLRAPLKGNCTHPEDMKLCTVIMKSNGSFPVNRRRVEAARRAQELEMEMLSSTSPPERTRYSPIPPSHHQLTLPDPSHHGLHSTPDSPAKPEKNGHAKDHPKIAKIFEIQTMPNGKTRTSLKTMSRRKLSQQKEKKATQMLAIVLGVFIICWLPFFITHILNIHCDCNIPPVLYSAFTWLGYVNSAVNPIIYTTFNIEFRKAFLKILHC
smiles,measurement,setting,value
O=C(NCC(O)CO)c1c(I)c(C(=O)NCC(O)CO)c(I)c(N(CCO)C(=O)CO)c1I (centres undefined),Potency,[1],inactive
same,Potency,[2],inactive
same,Potency,[3],inactive
same,Potency,[4],inactive
same,Potency,[5],inactive
same,Potency,[6],inactive
same,Potency,[7],inactive
same,Potency,[8],inactive
same,Potency,[9],inactive
same,Potency,[10],inactive
same,Potency,[11],inactive
same,Potency,[12],inactive
same,Potency,[13],inactive
same,Potency,[14],inactive
same,Potency,[15],inactive
same,Potency,[16],inactive
same,Potency,[17],inactive
same,Potency,[18],inactive
CCc1ccc(C)cc1,Potency,[1],inactive
same,Potency,[2],inactive
same,Potency,[3],inactive
same,Potency,[4],inactive
same,Potency,[5],inactive
same,Potency,[6],inactive
same,Potency,[7],inactive
same,Potency,[19],inactive
same,Potency,[9],inactive
same,Potency,[10],inactive
same,Potency,[11],inactive
same,Potency,[12],inactive
same,Potency,[13],inactive
same,Potency,[14],inactive
same,Potency,[15],inactive
same,Potency,[17],inactive
same,Potency,[18],inactive
CCCCC(CC)C(=O)OCCOCCOCCOCCOC(=O)C(CC)CCCC (centres undefined),Potency,[1],inactive
same,Potency,[2],inactive
same,Potency,[3],inactive
same,Potency,[4],inactive
same,Potency,[6],inactive
same,Potency,[7],inactive
same,Potency,[8],inactive
same,Potency,[9],inactive
same,Potency,[10],inactive
same,Potency,[11],inactive
same,Potency,[12],inactive
same,Potency,[13],inactive
same,Potency,[14],inactive
same,Potency,[15],inactive
same,Potency,[16],inactive
same,Potency,[17],inactive
same,Potency,[18],inactive
CC(=O)OCC(=O)[C@@]1(O)[C@H](OC(C)=O)C[C@H]2[C@@H]3CCC4=CC(=O)C=C[C@]4(C)[C@@]3(F)[C@@H](O)C[C@@]21C,Potency,[1],inactive
same,Potency,[2],inactive
same,Potency,[3],inactive
same,Potency,[4],inactive
same,Potency,[6],inactive
same,Potency,[7],inactive
same,Potency,[8],inactive
same,Potency,[19],inactive
same,Potency,[10],inactive
same,Potency,[11],inactive
same,Potency,[12],inactive
same,Potency,[13],inactive
same,Potency,[14],inactive
same,Potency,[15],inactive
same,Potency,[16],inactive
same,Potency,[17],inactive
same,Potency,[18],inactive
CCN1CCOCC1,Potency,[1],inactive
same,Potency,[2],inactive
same,Potency,[3],inactive
same,Potency,[4],inactive
same,Potency,[5],inactive
same,Potency,[6],inactive
same,Potency,[7],inactive
same,Potency,[8],inactive
same,Potency,[9],inactive
same,Potency,[10],inactive
same,Potency,[11],inactive
same,Potency,[12],inactive
same,Potency,[13],inactive
same,Potency,[14],inactive
same,Potency,[15],inactive
same,Potency,[16],inactive
same,Potency,[17],inactive
same,Potency,[18],inactive
CCN1/C(=C/C=C/c2sc3ccccc3[n+]2CC)Sc2ccccc21,Potency,[1],3.26 µM (active)
same,activity change,[2],"-1.77% [at 11.8 µM, hits give high values]"
same,activation,[3],-1.63% [at 15.8 µM]
same,activation,[4],-0.0412% [at 11.8 µM]
same,activation,[5],2.93% [at 13.6 µM]
same,"activity change, negative = cytotoxicity",[6],8.44% [at 13.5 µM]
same,"activity change, negative = cytotoxicity",[7],1.97% [at 13.5 µM]
same,"activity, negative = inhibition",[9],-18.6% [at 12.7 µM]
same,"activity, negative = inhibition",[11],-35.2% [at 12.6 µM]
same,activation,[12],-0.119% [at 15.8 µM]
same,Potency,[14],11.6 µM (active)
same,Potency,[15],5.8 µM (active)
same,Potency,[17],14.6 µM (active)
same,"activity change, negative = inhibition",[18],-0.0645% [at 18.9 µM]
CC(=O)Oc1ccc(C2(c3ccc(OC(C)=O)cc3)Oc3ccccc3NC2=O)cc1,Potency,[1],inactive
same,Potency,[2],inactive
same,Potency,[3],inactive
same,Potency,[4],inactive
same,Potency,[5],inactive
same,Potency,[19],4.46 µM (active)
same,Potency,[9],inactive
same,Potency,[10],inactive
same,Potency,[12],inactive
same,Potency,[13],inactive
same,Potency,[15],inactive
same,Potency,[17],inactive
CN(C)CC/C=C1\c2ccccc2COc2ccccc21,Potency,[1],inactive
same,Potency,[2],inactive
same,Potency,[3],inactive
same,Potency,[4],inactive
same,Potency,[5],inactive
same,Potency,[7],inactive
same,Potency,[8],inactive
same,Potency,[13],inactive
same,Potency,[14],inactive
same,Potency,[17],inactive
same,Potency,[18],inactive
